In ChEMBL document CHEMBL1201862, “PubChem BioAssay data set” (2004):
About 2,100 (0.53%) of roughly 400,000 compounds were called active. Inconclusive results (about 14%) are left out. The rule behind the calls is not given here. Only a selection was taken, and actives are over-represented in it overall.

target: Ataxin-2 (Homo sapiens) (UniProt Q99700); assay: qHTS for Inhibitors of ATXN expression.; type: functional
Sequence (Q99700 whole entry): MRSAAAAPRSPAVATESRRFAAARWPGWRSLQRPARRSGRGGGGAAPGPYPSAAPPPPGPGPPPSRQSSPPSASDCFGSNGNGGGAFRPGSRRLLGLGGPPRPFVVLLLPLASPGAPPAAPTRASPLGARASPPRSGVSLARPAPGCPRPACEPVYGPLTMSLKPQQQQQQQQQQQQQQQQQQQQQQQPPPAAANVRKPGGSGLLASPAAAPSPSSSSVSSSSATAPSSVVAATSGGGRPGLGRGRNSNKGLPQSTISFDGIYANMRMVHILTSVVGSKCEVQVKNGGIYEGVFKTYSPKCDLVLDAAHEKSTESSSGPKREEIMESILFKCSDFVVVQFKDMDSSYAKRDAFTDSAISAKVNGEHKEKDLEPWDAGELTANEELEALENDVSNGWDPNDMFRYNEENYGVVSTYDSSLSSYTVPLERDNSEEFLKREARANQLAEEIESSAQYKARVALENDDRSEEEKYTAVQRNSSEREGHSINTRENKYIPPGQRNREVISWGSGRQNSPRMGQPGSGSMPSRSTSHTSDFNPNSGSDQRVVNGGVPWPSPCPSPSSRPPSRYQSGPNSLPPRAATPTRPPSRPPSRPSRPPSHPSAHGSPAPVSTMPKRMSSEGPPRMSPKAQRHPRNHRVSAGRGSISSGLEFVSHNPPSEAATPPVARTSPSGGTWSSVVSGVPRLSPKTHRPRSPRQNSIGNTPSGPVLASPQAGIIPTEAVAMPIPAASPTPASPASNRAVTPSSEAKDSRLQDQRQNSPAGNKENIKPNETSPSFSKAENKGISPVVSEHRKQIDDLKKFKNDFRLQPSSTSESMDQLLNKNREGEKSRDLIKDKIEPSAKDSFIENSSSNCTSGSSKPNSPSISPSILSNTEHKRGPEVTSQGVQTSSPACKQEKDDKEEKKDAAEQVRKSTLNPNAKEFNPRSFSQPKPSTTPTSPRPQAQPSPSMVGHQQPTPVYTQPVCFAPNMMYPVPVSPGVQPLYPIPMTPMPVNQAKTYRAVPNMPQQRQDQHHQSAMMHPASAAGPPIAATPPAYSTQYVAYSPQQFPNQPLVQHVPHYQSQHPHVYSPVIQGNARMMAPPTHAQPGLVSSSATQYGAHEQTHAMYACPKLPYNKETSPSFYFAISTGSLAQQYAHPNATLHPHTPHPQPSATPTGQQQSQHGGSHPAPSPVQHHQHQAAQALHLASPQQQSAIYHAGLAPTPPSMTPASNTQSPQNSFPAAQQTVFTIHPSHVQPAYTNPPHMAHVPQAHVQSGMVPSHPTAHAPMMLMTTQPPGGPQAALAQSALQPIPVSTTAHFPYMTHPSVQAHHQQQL

SMILES	Potency
CCSc1nnc(-c2sc3nnc(-c4ccccc4)c(-c4ccccc4)c3c2N)o1	inactive
O=S(=O)(Nc1nccs1)c1ccc(F)cc1	inactive
CC(C)(C)c1ccc2c(c1)OC(C(=O)N/N=C\c1ccncc1)CO2 (stereo unspecified)	inactive
CCN(CC(=O)NCc1cccs1)C(=O)/C=C/c1ccc(F)cc1	inactive
COc1cc2ccc(=O)oc2c(O)c1O	inactive
O=C(NCCOc1ccccc1Cl)c1cccc2c1C(=O)c1ccc(Cl)cc1S2(=O)=O	35.5 µM (active)
O=C(O)c1ccc(Nc2nc(-c3cc4ccccc4oc3=O)cs2)cc1O	inactive
CNC(=O)NC(=O)C(C)OC(=O)c1c2c(nc3ccccc13)/C(=C/c1cccs1)CC2 (stereo unspecified)	inactive
O=C(O)c1cc(Cl)c(Cl)cc1C(=O)N(Cc1ccccc1)Cc1ccccc1	inactive
CCc1ccccc1N(CC(=O)NC(C)(C)CC)C(=O)CCC(=O)Nc1nccs1	inactive
O=C(Cn1ncc(Cl)c(Cl)c1=O)c1ccc2c(c1)OCCO2	42.3 µM (active)
Cn1c(C(=O)NCc2ccccn2)cc2c(=O)n3ccccc3nc21	inactive
CCCCn1nc(NC(=O)c2cccs2)c2cc3ccccc3nc21	inactive
COc1cc(/C=C/c2ccc3cccc(OC)c3n2)c(OC(C)=O)c([N+](=O)[O-])c1	35.5 µM (active)
O=[N+]([O-])c1ccc(CSc2ncnc3ccccc23)cc1	inactive
OC1=C2C(=Nc3ccccc3SC2c2ccc(Cl)c(Cl)c2)c2ccccc21 (stereo unspecified)	31.6 µM (active)
CC(=O)N1c2c(cc(Br)cc2S(=O)(=O)NCc2ccc(C)cc2)CC1C (stereo unspecified)	inactive
COc1ccc(Cl)cc1CC1(C)C(=O)Nc2ccc(S(=O)(=O)NC3CCCCC3)cc21 (stereo unspecified)	35.5 µM (active)
Cc1cc(S(=O)(=O)c2ccc([N+](=O)[O-])cn2)ccc1Br	29.9 µM (active)
O=C1c2[nH]nc(-c3ccc(F)cc3)c2C(c2ccccc2F)N1c1ccccc1 (stereo unspecified)	22.4 µM (active)
COc1ccc2[nH]c(SCC(=O)NC(C)c3ccccc3)nc2c1 (stereo unspecified)	inactive
O=C(C1CC(=O)N(c2ccc3c(c2)OCCO3)C1)N1CCN(Cc2ccccc2)CC1 (stereo unspecified)	inactive
Cc1ccc(C(=O)COC(=O)c2cccc(NC(=O)c3ccc(Cl)cc3Cl)c2)cc1	35.5 µM (active)
COc1ccc(N2C(=O)c3cccc4c(N(C)CCO)ccc(c34)C2=O)cc1	inactive
N#C/C(=C(/O)COC(=O)COc1cccc(Br)c1)c1nc2ccccc2[nH]1	22.4 µM (active)
O=C(N/N=C/c1sc(=O)n(Cc2ccc(Br)cc2)c1Cl)c1ccco1	20 µM (active)
